FLuc counter – firefly luciferase modulation, counter-screen for miR-21 project. P08659. purified FLuc, Km substrates, luminescence inhibition. Potency, µM (titrated, usually from 57.5 µM), without a hit: at the highest dose activity change, negative = inhibition, usual class: inhibitors. 360,000 compounds, 6.9% hits;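 further: plate controls were vehicle for no effect and reference inhibitor for full effect; nearly all actives have a fitted effect of over 55% in size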
Target sequence (P08659 whole entry, looked up): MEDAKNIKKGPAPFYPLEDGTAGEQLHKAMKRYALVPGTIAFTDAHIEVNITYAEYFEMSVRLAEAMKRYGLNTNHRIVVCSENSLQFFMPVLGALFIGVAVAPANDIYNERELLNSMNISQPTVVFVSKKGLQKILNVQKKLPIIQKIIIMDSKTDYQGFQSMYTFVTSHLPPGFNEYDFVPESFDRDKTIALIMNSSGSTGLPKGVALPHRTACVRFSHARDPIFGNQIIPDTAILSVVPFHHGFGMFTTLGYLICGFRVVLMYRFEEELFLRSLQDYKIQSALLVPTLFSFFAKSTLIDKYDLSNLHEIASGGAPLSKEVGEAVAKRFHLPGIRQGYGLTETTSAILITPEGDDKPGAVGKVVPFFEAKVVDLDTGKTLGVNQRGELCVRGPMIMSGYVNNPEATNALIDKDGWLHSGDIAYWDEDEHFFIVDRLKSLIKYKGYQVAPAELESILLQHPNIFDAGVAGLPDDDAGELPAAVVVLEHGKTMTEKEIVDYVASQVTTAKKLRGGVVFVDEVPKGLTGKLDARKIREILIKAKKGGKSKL
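Biochemical qHTS of compounds, final roughly 60 µM downward over six points, against 10 nM purified firefly luciferase using Km concentrations of substrates (10 uM D-luciferin, 10 uM ATP) in Tris acetate pH 7.5 buffer; luminescence output.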
ELG1 genotox – inducers of genotoxicity in HEK293T ELG1-luciferase cells; HEK293T ELG1-luciferase reporter, luminescence, 16 h; Potency, µM (titrated, usually from 46 µM), inactives show top-dose activity change, positive = activation, hits mostly activators; 330,000 compounds, 1.3% hits; AID 504466; further: % of control where 0% means no effect; nearly all actives have a fitted effect of over 60% in size
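HEK293T cells expressing luciferase-tagged ELG1 were exposed to compound or DMSO vehicle for 16 hr at 37 °C and 5% CO2. Luciferase activity was then measured with ONE-Glo after 30 min at room temperature.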
Rab9 prom act – activates the Rab9 promoter; Huh7 Rab9 promoter-luciferase reporter, luminescence, 24 h; Potency, µM (series often up to 9.22 µM), without a hit: top-dose activation, negative = inhibition, most hits filed as activators; 320,000 compounds, 2.8% hits; further: % of control where 0% means no effect; nearly all actives have a fitted effect of over 60% in size
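Using Huh7 cells stably transfected with Rab9 promoter–luciferase, compounds were incubated 24 h at 37 °C, 5% CO2; luciferase luminescence was read 10 min after reagent addition.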
NPC1 promoter act – activators of NPC1 promoter. Huh7 NPC1 promoter luciferase reporter, 24 h. Potency, µM (doses to about 9.22 µM), for inactives: top-dose activation, most hits filed as activators. 320,000 compounds, 2.4% hits. AID 485313; further: % of control where 0% means no effect; nearly all actives have a fitted effect of over 60% in size
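Luminescence read-out of NPC1 promoter-driven luciferase in stably transfected Huh7 cells; compounds delivered in DMSO and left 24 h at 37C, 5% CO2, qHTS titration format.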
SMN2 splice enh – increases expression of the SMN2 splice variant; AID 1458; HEK293 SMN2-luciferase splicing reporter, luminescence, 30-36 h; Potency, µM (titrated, usually from 46.1 µM), inactives show at the highest dose activity change, positive = activation, hits mostly activators; 210,000 compounds, 2.8% hits; further: % of control where 0% means no effect; nearly all actives have a fitted effect of over 55% in size
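HEK293 cells carry an SMN2 […]–luciferase reporter in which exon 7 inclusion puts luciferase in frame. Cells were plated 10-12 h before compound addition, then incubated 30-36 h at 37C. ONE-Glo luminescence was read; sodium butyrate at 4.5 mM final served as control.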
Luc counter – counter-screen: inhibitors of Kinase-Glo firefly luciferase; 200,000 compounds, 0.28% hits; Potency, µM (top dose mostly 38.3 µM), without a hit: at the top dose activity change, negative = inhibition, hits mostly inhibitors; Kinase-Glo luciferase, ATP luminescence, 8 min; further: on the % scale 0 is the no-effect control and ±100 the full control effect; nearly all actives have a fitted effect of over 60% in size
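Compound is pinned into ATP-containing buffer (10 uM ATP, imidazole pH 7.2, 7 mM MgCl2). Kinase-Glo luciferase reagent is then added. Light output is recorded following an 8-min room-temperature incubation.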
* = called active by the depositor; u = inconclusive; x = no result given; ! = not active in a repeat; [ ] = remark or other dose. Hits are enriched below; roughly 7.5% of the tested compounds scored in any of these assays. The call rests on the fitted dose curve; in most records, active means well fitted curve in the direction sought with a large enough effect; inconclusive means small, poorly fitted or top-dose-only effect, or another doubt; inactive means no such curve, though single readings can be large; an effect the other way counts as inactive or inconclusive. Potency means the concentration at half of the fitted maximal effect.

SMILES | FLuc counter | ELG1 genotox | Rab9 prom act | NPC1 promoter act | SMN2 splice enh | Luc counter
COc1ccccc1NC(=O)COc1ccccc1C(=O)c1cnn(-c2ccccc2)c1 | 11µM* | u | 17% | 18% | u | -2%
Brc1ccc(C[n+]2ccccc2)cc1 | 0% | -2% | -30% | -8% | x | x
c1ccc(CCN2CCN(c3ncnc4c3cnn4-c3ccccc3)CC2)cc1 | -11% | -7% | 3% | -2% | -4% | 1%
CCC(=O)/C=C1/Sc2ccccc2N1CC | -14% | -3% | -3% | -1% | -5% | -4%
NC(=O)CSc1nnc(-c2ccc3c(c2)OCO3)o1 | 15µM* | u | 2.5µM* | 2.8µM* | 13µM* | -8%
COC(=O)Nc1nnc(-c2ccc(OC)cc2)s1 | 8.5µM* | 16µM* | 2.8µM* | 2.5µM* | x | x
Cc1ccccc1-n1sc2cc(F)ccc2c1=O | 11µM* | -10% | 5% | 10% | -48% | -8%
COc1ccc(CNC(=O)CCSCc2cccc(F)c2)cc1 | -6% | 1% | -3% | -5% | x | x
Cc1nc(N2CCN(C(=O)c3ccco3)CC2)nc2c1C(=O)CCC2 | 0.76µM* | 0.46µM* | 0.1µM* | 0.32µM* | x | x
O=C(N/N=C/c1ccncc1)c1cc2c(ccc3ccccc32)o1 | u | 3% | 4% | 0% | -10% | -2%
O=C(c1ccccc1)c1cccc(NC(=O)c2ccco2)c1 | 27µM* | u | 4µM* | 25% | 18% | -5%
O=S(=O)(c1ccccc1)N1CN(c2ccc(F)cc2F)c2nc3ccccc3nc21 | x | 0% | x | x | x | x
C(=N\c1nc2ccccc2n1CCN1CCCCC1)/c1ccc2c(c1)OCO2 | -11% | 2% | -1% | 10% | -6% | -4%
COc1ccccc1Nc1ncc(-c2cccs2)s1 | 2.7µM* | u | 2.8µM* | u | 22µM* | -8%
COc1ccc(-c2cc3ccccc3oc2=O)cc1NC(=S)NC(=O)c1ccc2c(c1)OCCO2 | u | u | 2% | 15% | -15% | -1%
CCOC(=O)c1ccccc1NC(=O)c1ccc2c(Cl)c3c(nc2c1)CCC3 | 5.4µM* | x | x | x | 8% | x
Cc1ccc(NC(=O)c2ccoc2C)cc1C | u | u | 2.8µM* | u | 16µM* | 10µM*
Cc1c(C(=O)N2CCCCCC2)c(S(=O)(=O)N(Cc2ccccc2)C(C)(C)C)c(C)n1C | -3% | x | x | x | x | x
CC(C(=O)N(C)c1ccccc1)N1CCN(C(=O)c2ccccc2)CC1 (configuration not stated) | 1% | 0% | -6% | -3% | x | x
COc1ccc(OCc2cccc(C(=O)NN)c2)cc1 | 6µM* | u | 0.089µM* | 0.089µM* | 3.2µM* | -11%
CCCn1ncc(CN2CCCC(C(=O)c3cccc(OC(C)C)c3)C2)c1C (configuration not stated) | 0% | 0% | -3% | 6% | x | x
COc1ccc(C(=O)/C=C/c2ccccc2C(F)(F)F)cc1 | 12µM* | -1% | 1% | 15% | -9% | -3%
C/C(=N\NC(=O)c1ccc(Cl)cc1)c1cccs1 | 2.7µM* | 2.3µM* | 0.32µM* | 0.56µM* | 3.5µM* | -17%
COc1ccc(NC(=O)[C@@H](NC(=O)c2ccccc2F)C(C)C)cc1S(=O)(=O)N1CCOCC1 | 2% | -1% | -4% | -2% | 13% | 1%
CC(C)CCNC(=O)CN1C(=O)CSc2ccc(S(=O)(=O)N3CCCCC3)cc21 | -5% | x | x | x | x | x
SMILES | FLuc counter | ELG1 genotox | Rab9 prom act | NPC1 promoter act | SMN2 splice enh | Luc counter
CCOC(=O)c1c(C)oc2ncnc(NCCCN3CCN(c4cc(C)ccc4C)CC3)c12 | 3% | x | x | x | x | x
CN(C)c1ccc(C(=O)Nc2ccc(CN3CCS(=O)(=O)CC3)cc2)cc1 | 13µM* | 8% | 28% | 23% | x | x
CCN(CC(=O)Nc1ccc(NC(C)=O)cc1)C(=O)c1ccc2c(c1)S(=O)(=O)N=C1CCCCCN12 | 11µM* | -10% | -1% | 0% | x | x
O=C(COc1ccccc1Cl)NC(=O)NC1CCCC1 | 13µM* | u | u | 16% | -10% | -1%
COc1ccc(C(=O)NCc2ccccc2OC)cc1 | -8% | 1% | -2% | 9% | 3% | -2%
CC(C)n1nnnc1SCC(=O)Nc1ccc2c(c1)OCCO2 | 17µM* | u | u | 3.2µM* | x | x
CCOC(=O)CNC(=O)CSc1nnc(SCC(=O)NCC(=O)OCC)s1 | -3% | 5% | 3% | 2% | -32% | -5%
COCC(C)n1c(C)cc(C(=O)COC(=O)c2nn(C)c(=O)c3ccccc23)c1C (configuration not stated) | x | -1% | x | x | x | x
S=C(Nc1cccc(Cl)c1)NC1CCCCC1 | u | -1% | 4% | 2% | 3% | -3%
COc1cccc(/C=C2\SC(=S)N(CCCC(=O)Nc3ccc(C(=O)O)cc3)C2=O)c1 | 21µM* | 1% | -13% | -3% | x | x
O=C(COc1ccc(Cl)cc1Cl)N1CCCN(C(=O)COc2ccc(Cl)cc2Cl)CC1 | -9% | -12% | -2% | -2% | -34% | -3%
O=C(O)c1cc(NC(=O)C2CCCO2)cc(C(=O)O)c1 (configuration not stated) | 2% | 3% | 0% | -2% | x | x
O=C1CNC(=O)/C(=C\c2ccc(F)cc2)N1 | 2% | 0% | 1% | 4% | x | x
Cc1ccc(NC(=O)/C(Cl)=C/c2ccccc2)cc1C | 0.76µM* | u | 2.5µM* | 1.8µM* | u | -3%
CCc1ccc2oc(C(=O)Nc3nc(-c4ccc(F)cc4)ns3)c(C)c2c1 | 6.7µM* | x | x | x | 6% | x
CCCCCC1CCC(C(=O)O)CC1 (configuration not stated) | -22% | -3% | 11% | 1% | -11% | -5%
CC(=O)Nc1cccc(-c2cn3cccnc3n2)c1 | -2% | x | x | x | x | x
COc1ccc(C(=O)Nn2c(SCC(=O)NCc3ccco3)nc3ccccc3c2=O)cc1 | 0.21µM* | u | 0.089µM* | 0.32µM* | u | -28%
Cc1ccc(NC(=O)CCc2c(C)nn(-c3ccc(N4CCOCC4)nn3)c2C)cc1F | 13µM* | 12% | u | u | x | x
Cc1cc(C)cc(NC(=O)CCc2c(C)nn(-c3ccc(N4CCOCC4)nn3)c2C)c1 | 15µM* | 3%[9.26 µM] | 8% | 8% | x | x

Screens as filed in PubChem BioAssay.
